Assay outcomes (PubChem BioAssay)
This is a sample that favours compounds with a hit; in the whole collection about 1.1% have one here.
C-LANA FP – inhibitors of KSHV LANA C-terminal domain DNA binding | 340,000 tested, 0.078% active | AID 504423 | MBP-C-LANA/FAM-LBS DNA binding, fluorescence polarization | inhibition, % at 9 µM;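 active = highest replicate inhibition at or above 60% at 9 µM, even if other replicates fall short; inactive = all replicates below 60% inhibition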
NSD2 HMT inh – blocks human histone methyltransferase NSD2; AID 743445; inhibition, % at 12.5 µM; NSD2 peptide methylation, AlphaScreen, 120 min; O96028; 310,000 tested, 0.54% active; in the data active = inhibition above about 50%
HDAC3 inh – blocks human histone deacetylase 3; O15379; recombinant HDAC3, fluorogenic peptide/trypsin coupled, fluorescence; inhibition, % at 8.3 µM; 320,000 tested, 0.15% active; in the data active = inhibition above about 26%, passing the limit was not always enough
Keap1-Nrf2 PPI – inhibitors of human Keap1-Nrf2 protein-protein interaction; inhibition, % at 9.4 µM; 340,000 tested, 0.15% active; AID 504523; Keap1 Kelch-Nrf2 peptide fluorescence polarization, 1536-well; Q14145; in the data active = inhibition above about 12%;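 also: human Keap1 Kelch domain with fluorescein labeled Nrf2 9mer peptide probe; higher means more block of Keap1 binding to Nrf2 peptide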
Target sequence (Q14145 whole entry, looked up, the tested form may be a part): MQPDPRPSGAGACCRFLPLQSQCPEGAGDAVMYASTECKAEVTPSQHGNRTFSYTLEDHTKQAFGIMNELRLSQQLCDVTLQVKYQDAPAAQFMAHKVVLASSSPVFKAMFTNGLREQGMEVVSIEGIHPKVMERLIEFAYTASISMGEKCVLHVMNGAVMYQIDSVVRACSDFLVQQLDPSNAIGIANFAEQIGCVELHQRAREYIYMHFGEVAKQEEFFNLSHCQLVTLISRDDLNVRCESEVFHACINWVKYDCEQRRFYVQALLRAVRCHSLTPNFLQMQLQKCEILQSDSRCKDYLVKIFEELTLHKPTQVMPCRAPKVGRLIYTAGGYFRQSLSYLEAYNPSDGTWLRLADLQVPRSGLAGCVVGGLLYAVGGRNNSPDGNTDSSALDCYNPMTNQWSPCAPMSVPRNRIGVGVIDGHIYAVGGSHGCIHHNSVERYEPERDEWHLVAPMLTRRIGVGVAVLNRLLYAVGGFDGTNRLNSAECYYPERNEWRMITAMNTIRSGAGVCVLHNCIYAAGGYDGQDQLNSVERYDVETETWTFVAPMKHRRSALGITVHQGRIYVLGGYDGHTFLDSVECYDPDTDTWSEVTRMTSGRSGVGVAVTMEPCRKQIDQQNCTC
Glyco luc inh – N-linked glycosylation inhibition; reporter increase, % at 12.5 µM; D54 ERlucT glycosylation luciferase reporter, 24 h; percent of 100 nM tunicamycin response; AID 588692; 360,000 tested, 0.23% active;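 active = mean luciferase reporter signal, scaled so untreated is 0 and the glycosylation-blocking control 100, at or above a set limit in every replicate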;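 also: luciferase carries N-glycosylation sites so blocking glycosylation raises the light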
CASP6 VEID inh – blocks human caspase-6 cleavage activity; P55212; purified caspase-6, Z-VEID-R110 cleavage fluorescence; inhibition, % at 12.5 µM; 350,000 tested, 0.53% active; AID 686996;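 active = mean inhibition across replicates at least about 35%, with every replicate also reaching that limit, limit read from the data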
Numbers stand for hits; - = inactive; ? = inconclusive; . = no result given.

SMILES	C-LANA FP	NSD2 HMT inh	HDAC3 inh	Keap1-Nrf2 PPI	Glyco luc inh	CASP6 VEID inh
S=c1[nH]cc(-c2ccccc2)n1-c1cccc(Cl)c1	-	-	.	-	-	55.4
Cn1c(SCC(=O)Nc2nncs2)nnc1C1CC1	-	-	-	-	-	35.8
CC(C)N(CC(=O)Nc1ccc(Cl)cc1C(F)(F)F)C(=O)CCl	-	-	-	-	33.9	-
Oc1[nH]c(N=C2N=c3ccccc3=N2)c2ccccc12	-	-	-	-	117	-
CCOc1ccc(Nc2c3ccccc3nc3ccccc23)cc1	-	.	-	-	64	-
C[C@H](CO)N1C[C@H](C)[C@H](CN(C)Cc2ccc3c(c2)OCO3)Oc2ccc(NS(=O)(=O)c3ccccc3)cc2C1=O	.	.	.	.	.	-
O=C(O)c1cccc(N2C(=O)C3CC=C(Cl)CC3C2=O)c1 (stereo unspecified)	-	.	-	-	-	67
O=C(NN1C(=O)CSC1=S)C(=O)NN1C(=O)CSC1=S	-	-	-	-	-	51.0
CC(=O)N1CCc2cc(Br)cc(S(=O)(=O)N3CCC(C(=O)O)CC3)c21	-	-	-	-	-	39.2
O=C(OCc1ccc(Br)cc1)c1cccnc1Cl	-	-	-	-	-	-
C[C@H]1CN([C@@H](C)CO)C(=O)c2cc(NS(=O)(=O)c3ccc(Cl)cc3)ccc2O[C@@H]1CN(C)Cc1ccncc1	.	.	.	.	.	-
COc1ccc(NC(=O)Nc2cccc3c2O[C@H](CN(C)S(=O)(=O)c2ccc(C)cc2)[C@@H](C)CN([C@@H](C)CO)C3=O)cc1	.	.	.	.	.	-
O=S(c1ccccc1O)S(=O)c1ccccc1O (stereo unspecified)	-	-	.	-	-	62
CSC1=NSC2=NC(=O)/C(=C/c3coc4ccc(O)cc4c3=O)C(=N)N12	-	.	-	-	-	39.9
C[C@@H]1CN([C@@H](C)CO)C(=O)Cc2cc(NC(=O)C3CCCCC3)ccc2O[C@H]1CN(C)S(=O)(=O)c1cn(C)cn1	.	.	.	.	.	-
CC(=O)[C@@H]1[C@@H]2C(=O)N(Cc3ccccc3)C(=O)[C@@H]2C2c3ccccc3C=CN21 (stereo partly specified)	-	.	-	-	-	61
O=C(CCSc1nc(-c2ccccc2)c(-c2ccccc2)o1)N1CCCCC1	.	-	.	.	-	-
C[C@H](CO)N1C[C@H](C)[C@@H](CN(C)C(=O)Nc2ccccc2)Oc2ccc(NS(C)(=O)=O)cc2C1=O	.	.	.	.	.	-
C[C@H](CO)N1C[C@H](C)[C@@H](CN(C)C(=O)CCCN(C)C)OCCCC[C@H](C)Oc2ccc(NS(=O)(=O)c3cccs3)cc2C1=O	.	.	.	.	.	-
N#CC1=C(N)Oc2cc(O)c(Cl)cc2C1c1ccccc1F (stereo unspecified)	-	-	-	-	-	44
O=C(C[C@@H]1C[C@H]2c3cc(NC(=O)C4CCC4)ccc3O[C@H]2[C@@H](CO)O1)NCc1ccncc1	.	.	.	.	.	-
O=C(O)c1cc2ccccc2c2c1C(=O)c1ccccc1-2	.	-	.	.	-	-
Cc1ccc(C)n1/N=C1/NC(=O)CS1	87	144	-	-	-	.
COc1ccc(C=CC(=O)c2ccc(OC)c(OC)c2)cc1O	.	-	.	.	?	-
O=C(NC(=O)c1csnn1)Nc1ccccc1Cl	-	-	-	-	-	61
SMILES	C-LANA FP	NSD2 HMT inh	HDAC3 inh	Keap1-Nrf2 PPI	Glyco luc inh	CASP6 VEID inh
Cn1cnc([N+](=O)[O-])c1Oc1ccc2ccccc2c1	-	-	-	-	47	.
CC(C)NC(=O)N(C)C[C@H]1OCc2ccccc2-c2ccccc2C(=O)N([C@@H](C)CO)C[C@H]1C	.	.	.	.	.	-
CC(C)c1ccc(C(=O)N2CCCC(c3cc(C(=O)Nc4ccccc4Cl)no3)C2)cc1 (stereo unspecified)	.	-	.	.	-	57
CN(C)C(=O)C[C@@H]1C=C[C@@H](NC(=O)c2ccc(F)cc2)[C@H](CO)O1	.	.	.	.	.	-
O=C(/C(=N/N=C/c1ccc(O)c(O)c1)c1ccccc1)c1ccccc1	-	-	-	-	-	44
CCn1nc([N+](=O)[O-])c(C(C#N)c2nc3cc(C(F)(F)F)ccc3s2)c(Cl)c1=O (stereo unspecified)	-	53.5	-	-	-	.
